The structures appear in SMILES notation. The panel holds about 83,000 compounds, 20% with a hit somewhere; the sample as a whole holds those more often.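 Each cell line was grown in a 96-well plate and treated with one concentration of compound for 48 hours. Values below 10 were considered active.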 Unmarked numbers belong to inactive results. Calls of active or inactive are those of the source.

Among the test systems are DU-145 prostate; K-562 leukemia; MALME-3M melanoma; MDA-MB-231 breast; RXF 393 renal; SF-268 CNS; SF-295 CNS; SF-539 CNS; UACC-257 melanoma; M14 melanoma; HCT-15 colon; HT29 colon; SNB-75 CNS; SNB-19 CNS; U251 CNS; PC-3 prostate; SK-MEL-5 melanoma; UACC-62 melanoma; LOX IMVI melanoma; SK-MEL-28 melanoma.
What all share (test): NCI-60 one-dose screen, 48 h (100 = growth as untreated, 0 = no growth, -100 = all killed)
Common to all, as to conditions: 10 µM unless noted

For `FC(F)(F)c1cc(Nc2ccc3cc(OCCCN4CCOCC4)ccc3n2)ccc1Cl`, the growth with DU-145 prostate was 47.6%; in the assay on K-562 leukemia, -27.3% (active); in the assay on MALME-3M melanoma it was 47.4%; in the assay with MDA-MB-231 breast, -17.8% (active); with RXF 393 renal, -0.217% (active); with SF-268 CNS, 46.9%. Moreover, the growth with SF-295 CNS was -56.7% (active); in the assay on SF-539 CNS it was -0.973% (active); in the assay with UACC-257 melanoma it was 49.2%; in the assay on M14 melanoma, 19%; in the assay on HCT-15 colon, -0.426% (active); in the assay on HT29 colon it was -50.3% (active). For the same molecule, the growth is 10.8% in the assay on SNB-75 CNS; 41.1% with SNB-19 CNS; -10.6% (active) in the assay with U251 CNS; 23.5% in the assay on PC-3 prostate; 64.4% with SK-MEL-5 melanoma; -29.7% (active) with UACC-62 melanoma. For the same molecule, the growth in the assay on LOX IMVI melanoma was -82.1% (active); with SK-MEL-28 melanoma it was 13.7%.
Regarding `COc1ccc(-c2cc(-c3cc(OC)c(OC)c(OC)c3)c(C#N)c(N3CCOCC3)n2)cc1O`, the growth with DU-145 prostate was 59%; in the assay on K-562 leukemia, 2.4% (active); in the assay with MALME-3M melanoma, 126%; in the assay on MDA-MB-231 breast, 49.8%; in the assay on RXF 393 renal it was 41.3%; in the assay with SF-268 CNS, 49.6%. Moreover, the growth in the assay on SF-295 CNS was 41.6%; in the assay on SF-539 CNS, 37.9%; with UACC-257 melanoma, 90.3%; in the assay on M14 melanoma, 67.5%; in the assay with HCT-15 colon it was 23.5%; with HT29 colon, 108%. Moreover, the growth in the assay with SNB-75 CNS is 30.1%; in the assay with SNB-19 CNS, 52.3%; in the assay on U251 CNS, 51.1%; with PC-3 prostate it was 38.9%; with SK-MEL-5 melanoma it was 60.8%; in the assay with UACC-62 melanoma, 89.9%. Moreover, the growth in the assay on LOX IMVI melanoma is 13.7%; with SK-MEL-28 melanoma, 60%.
Consider `O=C(O)c1ccc2c(c1)CCC2`, for which the growth in the assay on DU-145 prostate was 118%; with K-562 leukemia, 91.3%; in the assay with MALME-3M melanoma, 106%; with MDA-MB-231 breast, 117%; in the assay on RXF 393 renal, 120%; in the assay on SF-268 CNS, 111%. The growth was 103% in the assay on SF-295 CNS; 105% with SF-539 CNS; 105% in the assay with UACC-257 melanoma; 101% with M14 melanoma; 104% with HCT-15 colon; 103% in the assay with HT29 colon. Moreover, the growth in the assay with SNB-75 CNS was 107%; in the assay with SNB-19 CNS, 103%; with U251 CNS it was 104%; with PC-3 prostate, 106%; in the assay with SK-MEL-5 melanoma it was 108%; in the assay on UACC-62 melanoma, 113%. Moreover, the figures for the growth in the assay with LOX IMVI melanoma and in the assay with SK-MEL-28 melanoma were 97% and 112%, respectively.
With `Cc1ccc2nc(C)c(-c3nnc(SCc4ccc(C#N)cc4)o3)n2c1`, the growth was 112% in the assay with DU-145 prostate; 38% in the assay with K-562 leukemia; 101% in the assay on MALME-3M melanoma; 74.2% with MDA-MB-231 breast; 89.5% with RXF 393 renal; 96.6% with SF-268 CNS. The growth is 92.9% in the assay on SF-295 CNS; 88.3% with SF-539 CNS; 119% with UACC-257 melanoma; 102% in the assay on M14 melanoma; 79.6% in the assay on HCT-15 colon; 115% in the assay with HT29 colon. In addition, the growth in the assay with SNB-75 CNS is 77.7%; with SNB-19 CNS it was 90.7%; in the assay with U251 CNS, 95.3%; with PC-3 prostate, 109%; with SK-MEL-5 melanoma, 92.9%; in the assay on UACC-62 melanoma, 74.4%. The growth in the assay on LOX IMVI melanoma was 93.2%; in the assay on SK-MEL-28 melanoma, 100%.
As to `COc1cc(/C=N/n2c(CN3CCOCC3)nc3ccccc3c2=O)cc(OC)c1OC`, the growth with DU-145 prostate was 115%; with K-562 leukemia it was 97.2%; with MALME-3M melanoma it was 106%; with MDA-MB-231 breast, 102%; with RXF 393 renal, 117%; in the assay on SF-268 CNS, 98.1%. Further, the growth was 98.6% with SF-295 CNS; 97.9% in the assay on SF-539 CNS; 97% with UACC-257 melanoma; 102% in the assay on M14 melanoma; 106% in the assay with HCT-15 colon; 103% with HT29 colon. The growth with SNB-75 CNS is 94.4%; in the assay on SNB-19 CNS, 95.7%; in the assay on U251 CNS, 98.7%; in the assay on PC-3 prostate it was 101%; in the assay with SK-MEL-5 melanoma it was 101%; in the assay on UACC-62 melanoma, 97.6%. The growth in the assay with LOX IMVI melanoma was 100%; in the assay with SK-MEL-28 melanoma, 99.3%.
For `COc1cc(C2CC(=O)Nc3c2c(C)nn3-c2nc3ccccc3[nH]2)c(OC)c2c1OCO2` (stereo not given), the growth in the assay with DU-145 prostate was 88.5%; with K-562 leukemia, 17.2%; with MALME-3M melanoma it was 73.9%; in the assay on MDA-MB-231 breast, 73.4%; with RXF 393 renal, 73.2%; in the assay on SF-268 CNS it was 71%. The growth in the assay on SF-295 CNS is 36.9%; with SF-539 CNS it was 78.4%; in the assay on UACC-257 melanoma, 85.5%; with M14 melanoma it was 52.1%; in the assay with HCT-15 colon it was 40.2%; in the assay with HT29 colon, 95%. For the same molecule, the growth with SNB-75 CNS is 31.1%; in the assay on SNB-19 CNS, 71.4%; in the assay with U251 CNS it was 67.8%; in the assay on PC-3 prostate, 71.3%; with SK-MEL-5 melanoma, 56.9%; in the assay with UACC-62 melanoma, 55.5%. Also, the results for the growth in the assay with LOX IMVI melanoma and with SK-MEL-28 melanoma were 82.1% and 75.8%, respectively.
For the molecule `Cc1ccc(C(=O)CSc2nc(-c3ccc(Br)cc3)c(C#N)c(=O)[nH]2)cc1`, the growth with DU-145 prostate was 104%; in the assay on K-562 leukemia, 53.3%; with MALME-3M melanoma, 93%; with MDA-MB-231 breast, 96.4%; in the assay on RXF 393 renal it was 99.1%; in the assay on SF-268 CNS, 97.5%. Moreover, the growth is 106% in the assay on SF-295 CNS; 94.8% in the assay with SF-539 CNS; 98.7% with UACC-257 melanoma; 92.7% in the assay on M14 melanoma; 105% with HCT-15 colon; 93.9% in the assay with HT29 colon. The growth is 64.5% with SNB-75 CNS; 96.7% in the assay with SNB-19 CNS; 105% in the assay on U251 CNS; 90.9% in the assay on PC-3 prostate; 97.2% with SK-MEL-5 melanoma; 97.1% with UACC-62 melanoma. Also, the growth in the assay with LOX IMVI melanoma is 98%; in the assay on SK-MEL-28 melanoma, 101%.

The record behind these values is PubChem BioAssay (NCI).
